From PubChem
Compounds with a hit are over-represented: about 4.1% of the library has one in this group of screens.
FAS-TE inh – FAS thioesterase (human) inhibition; recombinant FAS-TE, OMFH fluorogenic substrate, fluorescence endpoint; P49327; hit rate 0.67% among 360,000; inhibition, % at 15 µM;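 active means compounds whose normalised, plate-corrected inhibition of enzyme fluorescence in the single-dose primary screen is 50% or more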;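 further: 0% = DMSO with enzyme and 100% = substrate without enzyme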
NR3A LBD binder – NR3A (human) ligand-binding domain modulation; NR3A LBD differential scanning fluorimetry, Tm shift; 0% = protein alone, 100% = glycine-bound protein; Tm shift relative to glycine control, % at 25 µM; hit rate 2.5% among 340,000;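 active means melting temperature shift of at least 10% of the positive control shift, at one fixed dose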
pCIP destab – p/CIP protein destabilization; hit rate 0.01% among 290,000; Q05BA5; decrease of EGFP signal, % at 10 µM; F442A p/CIP-EGFP cells, EGFP fluorescence, 16 h;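 active means EGFP signal decrease of at least 30% at 10 µM or well 3 SD below plate mean, unless failing retest; inactive means the rest, including hits failing retest or dose response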
MPTP inh – blocks calcium-induced mitochondrial swelling | isolated mouse mitochondria, Ca2+ swelling absorbance, 30 min | inhibition, % at 10 µM | hit rate 1.4% among 360,000;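 active means inhibition of 50% or more, scaled per plate between neutral and stimulator controls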;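 further: 0% = DMSO wells given calcium and 100% = 1 mM EGTA wells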
beta cell repl – inducers of beta-cell replication in MIN6 cells; MIN6 cells proliferation, ATPlite luminescence, 48 h; cells starved in 0.2% serum; 100% = growth in 10% serum; proliferation, % at 10 µM; hit rate 0.29% among 330,000;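 active means compounds whose signal lies at least 3.5 SD above the mean of all wells on their plate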;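 further: 0% = DMSO-treated cells in low-serum medium and 100% = 10% serum control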
MPTP counter – Rhodamine 123 counter-screen of mitochondrial pore hits; isolated mitochondria, membrane potential, Rhodamine 123 fluorescence; AID 624504; shares compounds with MPTP inh; inhibition, % at 10 µM; hit rate 78% among 5,000; in the data active means inhibition above about 22%;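 further: 0% = DMSO vehicle and 100% = positive control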
MPTP swell DR – MPTP inhibition, dose response swelling confirmation; shares compounds with MPTP inh; isolated mitochondria swelling, absorbance; IC50, µM; hit rate 58% among 780; in the data active means IC50 below about 20 µM
MPTP cs DR – active in counter-screen for permeability transition pore inhibitors. shares compounds with MPTP inh. IC50, µM. hit rate 49% among 780. isolated mitochondria counterscreen, fluorescence read-out; in the data active means IC50 below about 80 µM
Numbers without * were called inactive; i = inactive; nt = no result shown.

SMILES	FAS-TE inh	NR3A LBD binder	pCIP destab	MPTP inh	beta cell repl	MPTP counter	others
CC(C)(C)OC(=O)NCCC(=O)N/N=C/c1cccc2cccnc12	-3.6	0.2	3.4	1.2	-2.2	nt
CCOC(=O)Cc1csc(NC(=O)Nc2ccc(Cl)cc2)n1	6.3	-6.5	-1.5	74.3*	-2.2	76.5*
CCCCC1CC2=C(C(=O)OC(C)(C)O2)C(c2ccc(Cl)cc2)O1 (stereo not given)	23.6	nt	nt	1.7	nt	nt
c1ccc(-c2ccc(OCCCNC3CCCC3)cc2)cc1	-7.2	0.6	-10.7	88.3*	-4.5	-6.8	MPTP swell DR=5.22*;MPTP cs DR=46*
c1ccc(COc2ccc(CNCc3cccs3)cc2)cc1	7.2	-1.2	-14.5	95.5*	-5.7	-1.4	MPTP swell DR=6.43*;MPTP cs DR=31.4*
CC(C)c1nc(SCC(=O)N2CCCCC2)c2c(=O)n(C)c(=O)n(C)c2n1	-13.7	nt	nt	0.3	nt	nt
O=[N+]([O-])c1ccc(Oc2ccc(S(=O)(=O)Nc3ccccc3)cc2)cc1	47.2	8.2	0.5	69.1*	0.0	85.1*
CC(C)(C)c1ccc(Cn2c(=N)n(CC(O)c3ccco3)c3ccccc32)cc1 (stereo not given)	-9.1	-2.1	-21.6	56.0*	-6.9	21.5*
CCCC(=O)NC(NC(=S)Nc1ccc(N=Nc2ccccc2)cc1)C(Cl)(Cl)Cl (stereo not given)	6.1	21.6*	-4.0	102.9*	-5.3	61.6*
Cc1ccc(C2=NC(C(F)(F)F)(C(F)(F)F)c3c(n(-c4ccc(F)cc4)c(=O)[nH]c3=O)N2)cc1	-4.2	-5.4	-12.5	25.0	-4.0	nt
CN(C(=S)Nc1ccc(Oc2ccccc2)cc1)C1CCCCC1	24.5	-30.4	-4.3	46.3	-4.7	nt
CC(O)(c1cccnc1)c1nc(-c2ccc(S(C)(=O)=O)cc2)cs1 (stereo not given)	-9.4	nt	nt	-1.9	nt	nt
Cc1ccc2[nH]c(-c3cccc(F)c3)cc(=O)c2c1	-9.5	-1.4	-7.0	-1.2	-5.0	nt
COc1ccc(C(=O)NNC(=O)C(=O)Nc2ccc(C)cc2)cc1	-5.4	-5.6	-24.1	0.7	-0.6	nt
Cc1c(NC(=S)NC(=O)c2cc3ccccc3o2)c(=O)n(-c2ccccc2)n1C	-4.8	0.1	-17.6	0.6	-1.8	nt
CNCCC=C1c2ccccc2CCc2ccccc21	1.4	0.0	-9.6	86.0*	-8.0	-8.7	MPTP swell DR=6*;MPTP cs DR=>80
CC(c1ccccc1)N1C(=O)/C(=C/c2ccncc2)SC1=S (stereo not given)	4.2	7.1	-16.4	69.7*	-3.4	29.2*
CSc1cccc(NC(=O)/C=C/c2cccc(Cl)c2)c1	29.6	67.4*	-3.4	72.9*	0.0	81.9*
Cc1cc(Nc2cccc(Br)c2)c2ccccc2n1	-2.2	-2.1	nt	83.3*	-2.4	74.5*
O=c1cccc(-c2ccc3ccccc3c2)o1	nt	nt	nt	-0.1	nt	nt
OC(CNCCC(c1ccccc1)c1ccccc1)COc1ccccc1 (stereo not given)	-4.4	-0.4	-3.0	76.8*	-6.3	15.2	MPTP swell DR=2.86*;MPTP cs DR=17.7*
CN(C)CCCC1Sc2ccccc2Sc2ccccc21 (stereo not given)	-2.5	1.2	nt	-3.3	-3.4	nt
CN1CCN(C2=Cc3ccccc3Sc3cc(F)c(F)cc32)CC1	10.5	0.0	-6.3	92.7*	-3.4	-12.2
CC(C)COCC(CN(Cc1ccccc1)c1ccccc1)N1CCCC1 (stereo not given)	17.7	0.0	-11.5	92.2*	-8.3	-4.9	MPTP swell DR=13.5*;MPTP cs DR=44.1*
Cc1ccc2[nH]c3c(NCc4ccco4)ncnc3c2c1	-3.8	-2.4	-12.7	59.9*	-5.5	84.7*
SMILES	FAS-TE inh	NR3A LBD binder	pCIP destab	MPTP inh	beta cell repl	MPTP counter	others
N/C(=N\OC(=O)Nc1ccc(Cl)cc1)c1ncc(C(F)(F)F)cc1Cl	7.0	6.8	-8.0	56.1*	0.0	112.7*
O=[N+]([O-])c1ccccc1NCCNc1ncc(C(F)(F)F)cc1Cl	19.3	-21.8	9.0	5.6	-1.8	nt
CC(OCCN1CCCC1)(c1ccc(F)cc1)c1ccc(F)cc1	-6.1	-3.8	6.6	75.5*	0.0	-2.1	MPTP swell DR=i;MPTP cs DR=>80
CCOC(=O)Cc1csc(NC(=O)Nc2cccc(Cl)c2)n1	4.2	-2.9	-5.7	73.1*	-2.8	86.3*
Cc1nnc(SCC(=O)N2CC(=O)Nc3ccccc32)n1Cc1ccccc1	-9.7	-0.1	-8.6	-0.4	-1.5	nt
Cn1nc([N+](=O)[O-])c(C(C#N)c2ccccn2)c(Cl)c1=O (stereo not given)	13.6	0.1	-9.0	2.1	-6.1	nt
CCSc1nsc(NC(=O)Nc2ccccc2F)n1	2.2	-2.4	21.7	66.4*	0.4	87.3*
O=C(c1cc(COc2ccc3ncccc3c2)on1)N1CCCCCC1	3.3	0.2	-27.1	98.5*	-6.5	100.6*
O=C(Nc1ccc(F)c(Cl)c1)Nc1ccc(Cl)cn1	0.6	-1.2	5.3	87.4*	0.6	96.3*
CN1CCN(c2nc3c(c(=O)[nH]c(=O)n3C)n2Cc2ccc([N+](=O)[O-])cc2)CC1	0.0	-1.3	2.8	0.0	-0.7	nt
O=C(CCN1C(=O)/C(=C\c2cccc(Br)c2)SC1=S)NCCCN1CCOCC1	0.2	-0.2	0.0	64.6*	-2.7	17.6	MPTP swell DR=17.4*;MPTP cs DR=16.7*
COc1cc(OC)c(OC)cc1/C=N/n1c(-c2n[nH]c3c2CCC3)n[nH]c1=S	-1.1	-0.6	1.9	0.8	1.0	nt
Cn1c(=Nc2ccc(N3CCOCC3)cc2)ccc2ccccc21	-8.9	-2.5	-8.0	-0.2	-1.5	nt
C=CCn1c(NC(=O)c2ccccc2Cl)c(C#N)c2nc3ccccc3nc21	16.8	3.1	4.3	74.3*	-5.8	79.2*
CN(CC(=O)Nc1ccc(F)c(F)c1F)C(=O)c1cc(-c2ccncc2)nc2ccccc12	-2.9	-3.2	nt	-2.1	-4.5	nt
CCOc1ccc(Br)cc1S(=O)(=O)Nc1ccc(C(=O)OCC(=O)N(C)c2ccccc2)cc1	11.7	-1.1	1.4	-11.2	-4.2	nt
COc1ccc(NS(=O)(=O)c2ccc(N3CCOCC3)c(NC(=O)c3ccc(F)cc3)c2)cc1	10.5	-14.7	-13.5	73.4*	0.3	17.2	MPTP swell DR=>100;MPTP cs DR=>80
CCCc1c(C)nn(-c2ncccc2[N+](=O)[O-])c1C	0.1	-2.2	-17.1	0.8	-1.7	nt
